# Bioassay records: PubChem, National Center for Advancing Translational Sciences (NCATS)
# An excerpt weighted towards active compounds, which were near 1.1% of everything screened.
# NPSR antagonist = qHTS Assay for Antagonists of the Neuropeptide S Receptor: cAMP Signal Transduction | hit rate 1% among 220,000 | Potency, µM (highest dose often 38.3 µM), without a hit: at the top dose activity change, negative = inhibition, hits mostly inhibitors | CHO-NPSR cells, cAMP TR-FRET, antagonist mode | Q6W5P4; also: potency is read from the fitted curve at half-maximal effect; % is scaled to controls: 0 for no effect and ±100 for the full control effect; nearly all actives have a fitted effect of over 50% in size
# HTT aggregate = qHTS Multiplex Assay to Identify Dual Action Probes in a Cell Model of Huntington: Aggregate Formation (GFP); PC12 HttQ103-GFP aggregates, Acumen cytometry, 40 h; hit rate 1.1% among 220,000; Potency, µM (titrated, usually from 46.1 µM), for the others: top-dose activity change, negative = inhibition, hits mostly inhibitors; also: potency is read from the fitted curve at half-maximal effect; % is scaled to controls: 0 for no effect and ±100 for the full control effect; nearly all actives have a fitted effect of over 60% in size
#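 PC12 cells stably carrying ecdysone-inducible HTT exon 1 Q103–GFP were induced with tebufenozide (100 nM final) and treated with library compounds in titration. GFP aggregates in lysates were counted by laser scanning cytometry.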
# MBNL1-CUG inh = qHTS Assay for Inhibitors of MBNL1-poly(CUG) RNA binding; Muscleblind-like protein 1 (Homo sapiens), Q9NR56; TR-FRET MBNL1-His/biotin-(CUG)12 binding, 665/545 ratio; Potency, µM (highest dose often 57.5 µM), without a hit: at the highest dose activity change, negative = inhibition, usual class: inhibitors; hit rate 0.036% among 280,000; AID 2675, 2010; active = well fitted inhibition curve with a large enough effect in the signal ratio, with a control signal flat, not every such curve was filed as active; inconclusive = small, poorly fitted or top-dose-only effect, or effect the other way, or a change in a side signal; inactive = no such curve, though single readings can be large or run the other way; the % refers to the signal ratio; also: potency is read from the fitted curve at half-maximal effect; % is scaled to controls: 0 for no effect and ±100 for the full control effect
# Target sequence (Q9NR56 whole entry, looked up): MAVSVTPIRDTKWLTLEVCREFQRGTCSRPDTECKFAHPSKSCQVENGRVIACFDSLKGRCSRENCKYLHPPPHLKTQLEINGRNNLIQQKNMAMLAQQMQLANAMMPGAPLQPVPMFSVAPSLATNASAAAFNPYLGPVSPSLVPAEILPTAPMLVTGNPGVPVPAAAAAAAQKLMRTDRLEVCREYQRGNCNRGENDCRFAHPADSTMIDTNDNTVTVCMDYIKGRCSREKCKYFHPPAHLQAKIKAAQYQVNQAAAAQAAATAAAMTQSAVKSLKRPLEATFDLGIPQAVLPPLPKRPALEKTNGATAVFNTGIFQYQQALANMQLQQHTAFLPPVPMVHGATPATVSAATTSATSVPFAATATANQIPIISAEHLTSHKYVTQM
#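 Ratiometric TR-FRET (665 over 545 nm, excitation 340 nm) tracks disruption of MBNL1-His/biotin-(CUG)12 complex after 60 min at room temperature, with compounds at 92 nM to 58 uM final.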
# HTT cytoprotect = qHTS Multiplex Assay to Identify Dual Action Probes in a Cell Model of Huntington: Cytoprotection (ATP). PC12 HTT-Q103 induced, cytoprotection, ATP luminescence, 40 h. hit rate 0.14% among 230,000. AID 1471, 2008. Potency, µM (top dose mostly 56.4 µM), for the others: cytoprotection (ATP increase), actives largely listed as activators; also: potency is read from the fitted curve at half-maximal effect; % of control where 0% means no effect; nearly all actives have a fitted effect of over 45% in size
#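 Readout: ATPlite luminescence (ATP level). Model: stable PC12, inducible Htt exon1 Q103-GFP. Inducer: tebufenozide, 100 nM final. Compounds: dose series. No G418 in medium.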
# CBFb-RUNX1 inh = qHTS Assay for Compounds Blocking the Interaction Between CBF-beta and RUNX1 for the Treatment of Acute Myeloid Leukemia; AID 1477, 2009; Runt-related transcription factor 1 (Homo sapiens) + Core-binding factor subunit beta …; 230,000 tested, under 10 active; Potency, µM (titrated, usually from 59.8 µM), inactives show at the highest dose activity, negative = inhibition, hits mostly inhibitors; AlphaScreen CBFb-His/RUNX1-biotin binding, biochemical; also: % of control where 0% means no effect
#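 Interaction loss through any mechanism counts as activity. Pre-formed complex of His-CBF-beta and biotin-RUNX1 (30 nM apiece) is incubated with compound 15 min, then with 50 ng nickel and 50 ng streptavidin beads for 90 min before AlphaScreen detection.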
# Lamin A splicing = qHTS Assay for Modulators of Lamin A Splicing | HeLa LMNA splicing GFP/RFP minigene ratio, 48 h | Potency, µM (doses to about 46.1 µM), for the others: top-dose ratio change, negative = inhibition, usual class: inhibitors | hit rate 0.01% among 200,000 | AID 1487, 2009; active = well fitted inhibition curve with a large enough effect in the signal ratio, with a control signal flat, not every such curve was filed as active; inconclusive = small, poorly fitted or top-dose-only effect, or effect the other way, or a change in a side signal; the % refers to the signal ratio; also: potency is read from the fitted curve at half-maximal effect; % is scaled to controls: 0 for no effect and ±100 for the full control effect
#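 S3 HeLa cells stably expressing lamin A-EGFP splicing minigene plus DsRed2, 600 cells/well, 48 h compound exposure at 37C. Laser-scanning cytometry; analysed as GFP (500-530 nm)/RFP (575-640 nm) total intensity ratio; 0.5% DMSO vehicle.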
# * hit, by the source's call; ? = inconclusive; / = no result shown; [ ] = another dose, or the depositor's remark. Unless noted, calls follow the shape of the dose curve; as a rule, active = well fitted curve in the direction sought with a large enough effect; inconclusive = small, poorly fitted or top-dose-only effect, or another doubt; inactive = no such curve, though single readings can be large; an effect the other way counts as inactive or inconclusive.
SMILES,NPSR antagonist,HTT aggregate,MBNL1-CUG inh,HTT cytoprotect,CBFb-RUNX1 inh,Lamin A splicing
COC(=O)C1=C(C(=O)OC)[C@@H]2Nc3ccccc3[C@@]23C[C@@H](C(=O)OC)N(S(=O)(=O)c2c(C)noc2C)C3=N1,/,/,/,-7.6%[10 µM],-0.4%[13.1 µM],4.0%[9.22 µM]
COC(=O)CNC(c1ccccc1)c1cc(Br)ccc1NC(C)=O (configuration not stated),-18.2%,-2.6%[9.22 µM],1.2%,3.16µM*,1.5%,-0.2%[46 µM]
Cc1ccc(S(=O)(=O)Nc2ccc(-c3nc4cc(NS(=O)(=O)c5ccc(C)cc5)ccc4o3)cc2)cc1,10µM*,17.1%[9.22 µM],13.5%,-65.3%,-4.9%,-24.8%
COc1ccc(OC)c(-c2c3c([nH]c(=S)c2C#N)CCCC3)c1,-18.9%,-11.0%,13.7%,?,-2.4%,-15.7%[46 µM]
N=C(N)N=Nc1c(O)[nH]c2ccc(Br)cc12,-53.1%,?,?,2.8%,4.5%,-11.3%[46 µM]
O=S(=O)(Nc1cc(Sc2cccc3cccnc23)c(O)c2ccccc12)c1ccc(F)cc1,-7.2%,22.4µM*,?,/,/,?
COc1ccc(Oc2ccc(N/C=C3/CCCC3=O)cc2)cc1,-3.5%,17.3%,/,-35.3%[10 µM],-5.1%,?
O=C(/C=C/c1ccco1)NC(=S)Nc1ccc(O)c(-c2nc3ccccc3s2)c1,1µM*,23.4%,-9.2%,-13.4%[10 µM],-5.8%,-4.9%
COC(=O)c1cccc2c1-c1ccccc1/C2=N/O,?,10µM*,?,21.5%,6.0%,-3.5%
COc1ccc(CNC(=O)Cn2cnc3c(=O)n(C)c(=O)n(C)c32)cc1,4.8%[46.1 µM],0.631µM*,6.1%,-10.0%[0.074 µM],14.9%,9.0%
COc1ccc(CCNc2nc3ccccc3n3nnnc23)cc1OC,?,9.9%,19.4%,13.9%,1.0%,-3.4%
CCCCc1nc2c(c3c1C[C@H](C)OC3)CN(C(=O)Nc1ccc(OC)cc1)CC2,/,/,/,-24.3%[10 µM],-3.5%[13.1 µM],-6.5%[9.22 µM]
CCOc1ccc(N=C2NC(=O)S/C2=C\c2ccc(N(C)C)cc2)cc1,-23.7%[46.1 µM],22.4µM*,25.9%,-88.3%,-0.8%,4.7%
N=C1/C(=C/c2cccn2Cc2ccc(F)cc2)C(=O)N=C2SC=CN12,7.4%,0.0141µM*,14.5%,-15.2%,-22.0%,6.9%[46 µM]
CC[C@@H](C)[C@H](NC(=O)OC(C)(C)C)c1nnc(S(=O)(=O)Cc2cc(C)ccc2C)o1,10µM*,?,10.8%,?,9.4%,?
CN1CCN(c2ncc3nc(-c4cccc(C#N)c4)c(=O)n(Cc4ccc(F)cc4)c3n2)CC1,/,/,/,-183.1%,/,?
O=[N+]([O-])c1ccc(Nc2nc3ccccc3s2)cc1,/,/,/,-2.5%[10 µM],/,/
COc1ccc(C2c3c(ncn(CCN4CCOCC4)c3=N)Oc3ccc4ccccc4c32)cc1OC (configuration not stated),1µM*,12.5%,5.7%,-40.8%,-7.2%,-7.2%
S=C(Nc1ccccc1)c1ccccn1,3.98µM*,-10.3%[9.22 µM],10.5%,-41.6%[10 µM],-10.9%,-3.1%
Cc1ccc(C)c(C(=O)N(Cc2nc(-c3ccc(Cl)cc3)no2)C(C)C)c1,?,22.4µM*,4.4%,-1.5%,6.1%,-13.8%
O=C(NCc1ccccc1)[C@]1(C(F)(F)F)C[C@H](CCCO)CCCO1,/,/,/,/,4.6%,/
